Eleven molecules from PubChem BioAssay can be followed below.

The structures appear in SMILES notation. The source made the active and inactive calls. Unless noted, how the calls were made is not given here.

Test [1] can be described thus: HepG2 liver cancer cell viability effects, profiling panel, resazurin fluorescence, 24 h, PK04 Diversity Set (AID 1172). The conditions noted are these: higher = more signal.
Test [2] is described as follows: basal S. cerevisiae growth modulation, no modifier, primary screen, OD600, strain BY4716, 24 h, basal condition (AID 1173). Particulars: OD600, 24 h, higher = more signal, called active from +8 up or from −8 down.
Test [3] is described as follows: MM1S myeloma cell viability, profiling panel, resazurin fluorescence, basal, 24 h, PK04 Diversity Set (AID 1174).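 Further: MM1S multiple myeloma cell line.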 Particulars: higher = more signal, called active from +8 up or from −8 down.
Test [4] deals with Dihydroorotate dehydrogenase (quinone), mitochondrial (Plasmodium falciparum (isolate 3D7)) (UniProt Q08210). In words: PfDHODH enzyme inhibitors, primary screen, biochemical, C-terminal His tag, absorbance 600 nm (AID 1175).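 Further: recombinant parasite enzyme with a five histidine tag at its C terminus.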 The conditions noted are these: DCIP absorbance 600 nm, higher = more signal, called active from +8 up or from −8 down.
Dihydroorotate dehydrogenase (quinone), mitochondrial (Plasmodium falciparum (isolate 3D7)), sequence (Q08210 whole entry, looked up): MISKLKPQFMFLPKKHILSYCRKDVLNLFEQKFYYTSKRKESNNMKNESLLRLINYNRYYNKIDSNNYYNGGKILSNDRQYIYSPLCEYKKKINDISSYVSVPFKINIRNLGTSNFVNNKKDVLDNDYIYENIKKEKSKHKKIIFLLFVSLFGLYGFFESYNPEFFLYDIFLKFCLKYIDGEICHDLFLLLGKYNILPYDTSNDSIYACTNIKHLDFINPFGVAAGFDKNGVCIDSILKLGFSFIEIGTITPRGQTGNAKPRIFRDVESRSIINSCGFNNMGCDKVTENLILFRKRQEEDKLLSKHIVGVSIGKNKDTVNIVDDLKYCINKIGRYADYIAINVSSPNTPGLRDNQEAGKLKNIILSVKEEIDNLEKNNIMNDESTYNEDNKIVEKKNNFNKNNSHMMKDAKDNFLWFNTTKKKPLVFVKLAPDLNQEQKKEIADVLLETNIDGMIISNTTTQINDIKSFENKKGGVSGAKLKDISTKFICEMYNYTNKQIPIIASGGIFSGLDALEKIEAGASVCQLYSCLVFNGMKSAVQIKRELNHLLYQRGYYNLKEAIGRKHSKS
The nature of test [5]: S. cerevisiae RM11-1a growth modifiers, primary screen, strain RM11-1a, OD600, basal, 24 h (AID 1177).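 Further: cultures grown under basal conditions with no added stressor.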 Particulars: OD600, 24 h, higher = more signal, called active from +8 up or from −8 down.
Test [6] is described as follows: E. coli acrAB mutant growth effects, primary screen, E. coli filamentation inducers, strain DRC39, OD650, 24 h (AID 1178).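 Further: growth measured as culture turbidity by optical density at 650 nm.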 The conditions noted are these: higher = more signal, called active from +8 up or from −8 down.
Test [7] is described as follows: E. coli acrAB mutant growth effects, primary screen, E. coli filamentation inducers, strain DRC39, OD650, 48 h (AID 1179).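 Further: screen aims at cell division blockers that make cells filament.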 Particulars: E. coli DRC39 delta-acrAB growth, higher = more signal, called active from +8 up or from −8 down.
Test [8] is described as follows: RPMI8226 myeloma cell viability, profiling panel, resazurin fluorescence, basal, 24 h, PK04 Diversity Set (AID 1180).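 Further: RPMI8826 multiple myeloma cell line at 5000 cells per well.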 The conditions noted are these: higher = more signal.
The target of test [9] is E3 ubiquitin-protein ligase XIAP (Homo sapiens) (UniProt P98170). Briefly: XIAP binders, primary screen, biophysical, small-molecule microarray, fluorescence 635 nm (AID 1181).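 Further: score merges 667 nm emission and signal to noise over triplicate slides.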 The conditions noted are these: small-molecule microarray binding, higher = more signal.
E3 ubiquitin-protein ligase XIAP (Homo sapiens), sequence (P98170 whole entry, looked up): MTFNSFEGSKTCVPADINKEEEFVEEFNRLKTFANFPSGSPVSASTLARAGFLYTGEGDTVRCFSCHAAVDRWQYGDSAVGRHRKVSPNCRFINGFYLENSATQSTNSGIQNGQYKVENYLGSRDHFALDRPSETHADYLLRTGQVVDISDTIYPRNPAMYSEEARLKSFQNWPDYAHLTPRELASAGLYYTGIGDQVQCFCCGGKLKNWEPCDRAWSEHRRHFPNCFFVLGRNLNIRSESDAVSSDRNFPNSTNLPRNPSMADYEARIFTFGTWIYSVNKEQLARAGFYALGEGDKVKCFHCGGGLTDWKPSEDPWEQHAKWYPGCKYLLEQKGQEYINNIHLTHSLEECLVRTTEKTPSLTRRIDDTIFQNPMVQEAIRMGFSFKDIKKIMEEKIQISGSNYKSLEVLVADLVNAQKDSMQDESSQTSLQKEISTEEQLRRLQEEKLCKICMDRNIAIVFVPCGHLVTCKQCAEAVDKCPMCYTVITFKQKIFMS
The subject of test [10] is XIP peptide (Xip251-270) binding. Briefly: small-molecule binders of XIP peptide, primary screen, biochemical, small-molecule microarray, fluorescence 635/667 nm, 0.1 µg/mL protein (AID 1182). The conditions noted are these: fluorescent protein binding, 635 nm, higher = more signal, called active from +8 up or from −8 down.
The subject of the next test is XIP peptide (Xip251-270). In words: small-molecule binders of XIP peptide, primary screen, biochemical, small-molecule microarray, fluorescence 635/667 nm, 0.5 µg/mL protein (AID 1183). The conditions noted are these: small-molecule microarray binding, fluorescence 635 nm; higher = more signal.
Test [11] in a line: Plasmodium falciparum growth inhibition, primary screen, strain 3D7, DAPI fluorescence, 100 nL (AID 1184).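 Further: parasites grown inside human red blood cells in medium with human serum.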 The conditions noted are these: P. falciparum 3D7 growth, 3 d, higher = more signal.
In test [12] the target is Homeobox protein Hox-A13 (Mus musculus) (UniProt Q62424). In words: inhibitors of HoxA13-DNA binding, primary screen, biochemical, fluorescence polarization, labeled oligonucleotide (AID 1185). Particulars: 15 min, higher = more signal, called active from +8 up or from −8 down.
Homeobox protein Hox-A13 (Mus musculus), sequence (Q62424 whole entry, looked up): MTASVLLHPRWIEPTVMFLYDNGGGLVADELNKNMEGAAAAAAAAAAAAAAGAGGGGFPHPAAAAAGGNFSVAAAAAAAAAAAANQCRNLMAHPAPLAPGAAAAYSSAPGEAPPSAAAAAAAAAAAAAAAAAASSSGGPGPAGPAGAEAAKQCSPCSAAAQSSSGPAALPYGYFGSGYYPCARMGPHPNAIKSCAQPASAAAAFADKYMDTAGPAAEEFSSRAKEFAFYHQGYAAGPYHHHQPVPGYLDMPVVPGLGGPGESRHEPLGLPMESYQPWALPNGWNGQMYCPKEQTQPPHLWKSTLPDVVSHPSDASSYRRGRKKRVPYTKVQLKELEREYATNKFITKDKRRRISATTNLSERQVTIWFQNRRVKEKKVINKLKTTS
Test [13] can be described thus: P. aeruginosa biofilm formation inhibitors, primary screen, strain PAO1, LB-PBS medium, absorbance 600 nm (AID 1176). The conditions noted are these: P. aeruginosa PAO1 growth/biofilm, A600, 12 h; higher = more signal.
Test [14] in a line: inhibitors of hydroxyurea-induced Chk1 phosphorylation, primary screen, imaging, HeLa, phospho-Chk1 antibody, percent positive cells (AID 1186). Particulars: hydroxyurea-induced phospho-Chk1 immunofluorescence imaging, higher = more signal.
A short description of test [15]: inhibitors of hydroxyurea-induced Chk1 phosphorylation, primary screen, imaging, HeLa, phospho-Chk1 nuclear intensity (AID 1187). The conditions noted are these: hydroxyurea-induced phospho-Chk1 immunofluorescence imaging, higher = more signal.

In the case of `C[C@@H]1C=CCC(=O)OC[C@H]2O[C@@H](C=C[C@@H]2O)[C@H](C)C=CCC(=O)OC[C@H]2O[C@H]1C=C[C@@H]2O`, the z-score in test [1] is -0.269; in test [2], -2.13 (inactive); in test [3] it was 0.689 (inactive); in test [5] it was -2.89 (inactive); in test [6], 0.552 (inactive); in test [7], -1.41 (inactive). Further, the values for the z-score in test [8], in test [11] and in test [12] were 0.807, -2.25 and -1.31 (inactive), respectively. Moreover, the composite z-score is -3.68 (inactive) in test [4], -0.039 in test [9], 0.424 (inactive) in test [10] and 0.466 in the test with XIP peptide (Xip251-270).

`CO[C@@H]1COC(=O)CC=C[C@@H](C)[C@H](OC)COC(=O)CC=C[C@H]1C`: the z-score in test [1] was 0.994; in test [2], -1.43 (inactive); in test [3], 0.176 (inactive); in test [5] it was -0.658 (inactive); in [6], 0.642 (inactive); in [7], 0.505 (inactive). In addition, the z-score in test [8] was 0.854; in [11] it was 0.674; in test [12], -0.26 (inactive). Further, the composite z-score in test [4] was -0.136 (inactive); in [9] it was 0.0891; in [10] it was -0.583 (inactive); in the test with XIP peptide (Xip251-270), 0.428.

As for `Cc1ccccc1C(O)C1C=CC2C(=O)N(c3ccccc3)C(=O)C2N1Nc1ccc(C#N)cc1` (centres undefined), the z-score in [1] is -0.709; in test [2], -0.257 (inactive); in test [3], 0.132 (inactive); in [13], 1.26 (inactive); in [5] it was 0.302 (inactive); in test [6], 0.493 (inactive). Further, the z-score in [7] is 0.0888 (inactive); in test [8] it was -0.0953; in [11], -0.494; in [12], -0.699 (inactive); in test [14] it was -0.873 (inactive); in test [15], -0.982 (inactive). Besides, the composite z-score in [4] is 0.513 (inactive); in test [9] it was 0.198; in test [10] it was 3.08 (inactive); in the test with XIP peptide (Xip251-270) it was 0.761.

Turning to `COC(=O)c1ccc(C#CC(NP(=O)(c2ccccc2)c2ccccc2)c2ccccc2)cc1` (centres undefined), the z-score in test [1] was -0.0848; in [2], 0.441 (inactive); in [3] it was 0.693 (inactive); in test [13], 0.231 (inactive); in [5] it was 0.919 (inactive); in test [6], 0.37 (inactive). In addition, the z-score in [7] was 0.369 (inactive); in test [8], 1.26; in test [11], -0.253; in test [12], -3.02 (inactive); in test [14], -1.14 (inactive); in [15], -1.03 (inactive). Besides, the composite z-score in [4] was -3.37 (inactive); in test [9], 0.063; in test [10], 0.238 (inactive); in the test with XIP peptide (Xip251-270), -0.0253.

For `COc1cccc([C@H]2N[C@H](C(=O)O)CC[C@@H]2C)c1`, the z-score is -0.104 in [1]; -1.03 (inactive) in [2]; 0.975 (inactive) in test [3]; -0.393 (inactive) in test [5]; -0.914 (inactive) in [6]; -0.83 (inactive) in test [7]. Besides, the z-score was 0.761 in test [8], -1.4 in test [11] and 3.05 (inactive) in test [12]. Also, the composite z-score was -2.33 (inactive) in test [4], 0.169 in [9], 0.253 (inactive) in test [10] and -0.567 with XIP peptide (Xip251-270).

`CO[C@H]1COC(=O)[C@@H](OCc2ccccc2)C=C[C@H](C)[C@@H](OC)COC(=O)[C@H](OCc2ccccc2)C=C[C@@H]1C`: the z-score in test [1] was 1.12; in test [2], -2.2 (inactive); in [3] it was 1.6 (inactive); in test [5], -3.47 (inactive); in test [6], 0.422 (inactive); in test [7], -0.97 (inactive). Further, the z-score in test [8] was 0.193; in test [11], 0.313; in test [12], 0.371 (inactive). The composite z-score in test [4] was -1.11 (inactive); in test [9] it was -0.148; in test [10], -1.11 (inactive); in the test on XIP peptide (Xip251-270), -0.267.

Take `CO[C@H]1COC(=O)[C@H](CCSC)NC(=O)CC=C[C@@H](C)COC(=O)[C@@H](OCc2ccccc2)C=C[C@@H]1C`: the z-score is 0.732 in test [1]; 0.0539 (inactive) in [2]; 1.06 (inactive) in test [3]; 0.449 (inactive) in [5]; 0.607 (inactive) in [6]; 0.26 (inactive) in [7]. Also, the figures for the z-score in [8], in test [11] and in test [12] were 0.658, -0.115 and 0.26 (inactive), respectively. The composite z-score is 0.292 (inactive) in test [4], -0.12 in test [9], 0.786 (inactive) in test [10] and 0.581 with XIP peptide (Xip251-270).

As to `CO[C@H]1COC(=O)[C@H](C)NC(=O)CC=C[C@@H](C)[C@H](NS(=O)(=O)c2ccc(C)cc2)COC(=O)CC=C[C@@H]1C`, the z-score in [1] is 0.072; in test [2] it was -1.57 (inactive); in test [3], 1.19 (inactive); in test [5] it was -0.724 (inactive); in [6], 0.127 (inactive); in [7] it was -0.244 (inactive). Besides, the z-score in test [8] is 0.945; in test [11], -0.266; in test [12], -1.62 (inactive). The composite z-score is -0.253 (inactive) in test [4], 0.023 in test [9], -0.132 (inactive) in test [10] and 0.407 in the test on XIP peptide (Xip251-270).

For the molecule `O=C(O)[C@@H]1Cc2c([nH]c3ccccc23)[C@@H](c2ccccc2)N1`, the z-score in test [1] is 0.326; in [2], -0.949 (inactive); in test [3] it was 1.14 (inactive); in [5], -0.19 (inactive); in test [6], -0.266 (inactive); in [7], 0.0747 (inactive). In addition, the z-score in test [8] was 0.724; in test [11] it was -0.421; in test [12] it was 0.969 (inactive). The composite z-score was -0.36 (inactive) in test [4], -0.127 in test [9], 0.0176 (inactive) in [10] and 0.0822 in the test with XIP peptide (Xip251-270).

Consider `C[C@@H]1CC[C@H]2C(=O)N3[C@@H](CC[C@@H](C)[C@@H]3c3cccc(N4CCOCC4)c3)C(=O)N2[C@H]1c1cccc(N2CCOCC2)c1`, for which the z-score in [1] was 0.728; in test [2], -0.0109 (inactive); in test [3], 1.04 (inactive); in test [5] it was 1.35 (inactive); in [6], 0.203 (inactive); in test [7] it was 0.202 (inactive). Further, the figures for the z-score in test [8], in [11] and in test [12] were 1.39, -0.529 and -4.07 (inactive), respectively. Further, the composite z-score in test [4] is 0.148 (inactive); in test [9] it was -0.165; in test [10] it was 0.66 (inactive); in the test on XIP peptide (Xip251-270) it was 0.705.

Consider `CO[C@@H]1COC(=O)CC=C[C@H](C)COC(=O)[C@H](Cc2ccccc2)NC(=O)CC=C[C@H]1C`, for which the z-score was 0.0057 in test [1]; -1.95 (inactive) in test [2]; 0.266 (inactive) in test [3]; -1.02 (inactive) in test [5]; 0.131 (inactive) in test [6]; -0.0502 (inactive) in test [7]. Moreover, the z-score in test [8] was -0.094; in test [11], 0.684; in test [12], -0.631 (inactive). Besides, the composite z-score in [4] was 0.519 (inactive); in test [9], 0.0896; in [10] it was 0.717 (inactive); in the test on XIP peptide (Xip251-270) it was 0.18.
